{
  "source": "PubChem BioAssay AID504832",
  "about": "(National Center for Advancing Translational Sciences (NCATS), 2011)",
  "note": "Among all 310,000 compounds or so, about 18,000 (5.8%) were called active. Roughly 22% stayed inconclusive and do not appear here. The list comes from a sample in which actives are over-represented; it also holds similar structures and randomly drawn compounds. A number with no mark means an inactive call. Calls come from the whole dose curve; as a rule, active = well fitted inhibition curve with a large enough effect; inconclusive = small, poorly fitted or top-dose-only effect, or another doubt; inactive = no such curve, though single readings can be large or run the other way. % is set by controls: 0 for no effect and ±100 for the full control effect; potency is the fitted concentration of half-maximal effect.",
  "data": [
    {"assay": "Primary qHTS for delayed death inhibitors of the malarial parasite plastid, 48 hour incubation", "conditions": "P. falciparum luciferase growth in erythrocytes; series mostly up to 28.7 µM; activity change, negative = inhibition: at the top concentration", "source_text": "The goal of this screen is to discover new antimalarial compounds that act by inhibiting the development of the apicoplast in the malarial parasite Plasmodium falciparum. The biochemical processes that make this organelle essential for erythrocytic stage parasites are not well understood. However, antibiotics such as azithromycin and tetracycline, which target the apicoplast translational machinery, have a potent antimalarial effect.\nWe have developed a cell-based assay that measures parasite growth based on the expression of an integrated copy of a firefly luciferase reporter. To detect small molecules that cause this \"delayed death\" phenotype, erythrocytes infected with the luciferase-expressing parasites were incubated with compounds for either one or two generations, corresponding to 48 and 96 hours, respectively. Compounds that inhibit parasite growth in the second generation, but not the first, should be enriched in antimalarials that target the apicoplast. Growth inhibition is detected by a decrease in luciferase activity.\nAssay Provider: David Fidock and Eric Ekland, Columbia University\nKeywords: NIH Roadmap, MLPCN, MLI, MLSMR, qHTS, NCGC, qHTS, malaria, luciferase, viability\nFour microliters of culture medium (RPMI 1640 with 0.5% w/v Albumax (GIBCO), 24 mM sodium bicarbonate and 10 ug/mL gentamycin) were dispensed by a Multi-drop Combi into white solid 1536-well plates (Grenier) and 23 nL compound was added by a pin tool. Four microliters of infected erythrocytes (2% hematocrit, 0.1% parasitemia final concentration) in culture medium were dispensed and the plates incubated for 48 hours at 37 C in 5% CO2. Two microliters of luciferase detection reagent was added and luminescence was detected by a ViewLux (PerkinElmer) reader.", "units": {"activity change, negative = inhibition": "%"}, "values": [
      {"smiles": "C/C(=N\\NC(N)=S)c1ccncc1", "Potency": "3.29 µM (active)"},
      {"smiles": "O=C(COC(=O)c1cccs1)Nc1ccccc1Cl", "activity change, negative = inhibition": 4.31},
      {"smiles": "CCc1ccc2c(c1)cc(CN(C(=S)Nc1ccccc1Cl)C1CC1)c1nnnn12", "Potency": "6.57 µM (active)"},
      {"smiles": "CC1(C)CC(N2CCN(C(c3ccccc3)c3ccccc3)CC2)=CC(=[N+]2CCCCC2)C1", "Potency": "0.415 µM (active)"},
      {"smiles": "N#CC1(NC(=O)COC(=O)Cc2n[nH]c(=O)c3ccccc23)CCCCC1", "activity change, negative = inhibition": 23.3},
      {"smiles": "O=C(CSc1nnnn1-c1ccc(O)cc1)N1N=C(c2ccc3ccccc3c2)CC1c1ccccc1", "note": "(centres undefined)", "Potency": "2.33 µM (active)"},
      {"smiles": "O=C(NC1CC1)C(Cc1ccccc1)NS(=O)(=O)c1ccccc1F", "note": "(centres undefined)", "activity change, negative = inhibition": 16.1},
      {"smiles": "Cc1ccc2[nH]cc(CCNC(=O)C3CCCCC3)c2c1", "activity change, negative = inhibition": -6.91},
      {"smiles": "Cc1ccc(S(=O)(=O)N2CCN(C(=O)COC(=O)c3c(C)cc(C)cc3C)CC2)c(C)c1", "Potency": "14.7 µM (active)"},
      {"smiles": "CC(=O)Nc1c2c(nn1-c1ccc(C)cc1C)CS(=O)C2", "note": "(centres undefined)", "activity change, negative = inhibition": 14.5},
      {"smiles": "O=C1Nc2ccccc2/C1=C/c1ccnc2ccccc12", "activity change, negative = inhibition": 13.2},
      {"smiles": "COc1ccc(-c2[nH]ncc2CN(C)Cc2cccnc2)c(F)c1", "activity change, negative = inhibition": 10},
      {"smiles": "CCOC(=O)C1=C(c2ccccc2)NC(=S)NC1c1ccc(Cl)cc1", "note": "(centres undefined)", "activity change, negative = inhibition": -22.2},
      {"smiles": "Cc1cc(C)n2nc(C(=O)Nc3cccc(S(=O)(=O)N4CCOCC4)c3)nc2n1", "activity change, negative = inhibition": 11.9},
      {"smiles": "CCOC(=O)c1csc(NC(=O)Nc2cccc(OC)c2)n1", "activity change, negative = inhibition": 77.8},
      {"smiles": "COc1ccc(OC)c(NC(=O)C2CCCN2S(=O)(=O)c2cccc3nsnc23)c1", "note": "(centres undefined)", "activity change, negative = inhibition": 0},
      {"smiles": "Cc1ccc(Oc2nc3ccccc3n3c(C)nnc23)cc1", "activity change, negative = inhibition": 15.2},
      {"smiles": "O=C(CSc1nnc2c(n1)[nH]c1ccccc12)NC1CCCCC1", "activity change, negative = inhibition": 0},
      {"smiles": "COc1cc2c(cc1NC(=O)CN1CCN(S(=O)(=O)c3ccc(F)cc3)CC1)oc1ccccc12", "Potency": "10.4 µM (active)"},
      {"smiles": "COc1ccccc1-n1nnnc1SCC(=O)NC(=O)Cc1ccccc1", "activity change, negative = inhibition": -5.56},
      {"smiles": "Cn1c(-c2ccc(C(F)(F)F)cc2)cc2onc(-c3ccccc3)c2c1=O", "activity change, negative = inhibition": 178},
      {"smiles": "COc1ccc(OCCNC(=O)c2cc(C3CC3)nc3c2cnn3C(C)C)cc1", "Potency": "13.1 µM (active)"},
      {"smiles": "COc1ccc(NC(=O)CN(C)C(=O)c2ccc(NC3CC3)c([N+](=O)[O-])c2)cc1", "activity change, negative = inhibition": -29.9},
      {"smiles": "COC(=O)Cn1c(O)c(N=NC(=O)OC)c2ccccc21", "activity change, negative = inhibition": 22.9},
      {"smiles": "COc1ccc(CC2(CO)CCN(Cc3cnn(C)c3)CC2)cc1", "activity change, negative = inhibition": 2.96},
      {"smiles": "S=c1[nH]nc(-c2cc(-c3ccsc3)n[nH]2)n1-c1ccccc1", "activity change, negative = inhibition": 25.4},
      {"smiles": "CC(C)CN(C(=O)CSc1ncnc2sccc12)C1CCS(=O)(=O)C1", "note": "(centres undefined)", "activity change, negative = inhibition": -15.5},
      {"smiles": "O=C(NC(=S)NC1CCS(=O)(=O)C1)c1cccc([N+](=O)[O-])c1", "note": "(centres undefined)", "activity change, negative = inhibition": 11.5},
      {"smiles": "CC(C)C(=O)NC(=S)Nc1ccccc1F", "activity change, negative = inhibition": 42.1},
      {"smiles": "O=C(c1cc2cc(F)ccc2[nH]1)N1CCN(c2ccc(F)cc2)CC1", "activity change, negative = inhibition": -3.15},
      {"smiles": "COc1ccccc1C(=O)NCc1nnc(SC(C)C(=O)Nc2nccs2)n1C", "note": "(centres undefined)", "activity change, negative = inhibition": 1.13},
      {"smiles": "Cc1cc(Cl)c2oc(C(=O)NC(C)c3ccncn3)c(C)c2c1", "note": "(centres undefined)", "activity change, negative = inhibition": 0},
      {"smiles": "O=C(NNC(=O)c1cc(S(=O)(=O)N2CCCCC2)ccc1Cl)c1ccccc1O", "activity change, negative = inhibition": -15.4},
      {"smiles": "Cc1cccc(NC(=O)c2cc(S(=O)(=O)N3CCC4(CC3)OCCO4)ccc2F)c1", "activity change, negative = inhibition": 3.22},
      {"smiles": "Cc1ccc(OCC(=O)Nc2ccc(C(=O)O)cc2NC(=O)COc2ccc(C)c(C)c2)cc1C", "activity change, negative = inhibition": 22.5},
      {"smiles": "CCC(NC(=O)C1CCCC1)c1ccc(C)cc1", "note": "(centres undefined)", "activity change, negative = inhibition": 5.68},
      {"smiles": "Cc1cccc(OCC(=O)NC(=S)Nc2ccccc2N2CCOCC2)c1", "activity change, negative = inhibition": 6.3},
      {"smiles": "O=C1/C(=C/c2ccc(F)cc2)SC(=S)N1CCCC(=O)N1CCCCC1CCO", "note": "(centres undefined)", "Potency": "11.7 µM (active)"},
      {"smiles": "Cc1ccc(-c2cc(C(=O)NCc3cn(C)nc3C)c3cc(Br)ccc3n2)cc1", "Potency": "2.94 µM (active)"},
      {"smiles": "Cc1c(Cl)cccc1NC(=S)NCc1ccc2c(c1)OCO2", "activity change, negative = inhibition": -12.2},
      {"smiles": "O=C(NCc1ccco1)c1cc(-c2cccnc2)nc2ccc(Cl)cc12", "Potency": "10.4 µM (active)"},
      {"smiles": "O=C(NNC(=O)C1CCCC1)c1ccc(F)cc1", "activity change, negative = inhibition": -3.7},
      {"smiles": "CCOC(=O)CC1C(=O)NCCN1C(=O)COc1ccc(Br)cc1C", "note": "(centres undefined)", "activity change, negative = inhibition": 13.7},
      {"smiles": "COc1ccc(C)cc1NC(=O)Nc1ccccc1SC", "activity change, negative = inhibition": 2.04},
      {"smiles": "O=C(Cc1ccc(Cl)c(Cl)c1)Nc1ccc(SC(F)F)cc1", "activity change, negative = inhibition": -93.2},
      {"smiles": "O=C(CCl)Nc1ccc(Sc2ccc(NC(=O)CCl)cc2)cc1", "Potency": "3.29 µM (active)"},
      {"smiles": "Cc1ccc(N(C(=O)Cc2cccs2)C(C(=O)NCC2CCCO2)c2ccncc2)cc1", "note": "(centres undefined)", "activity change, negative = inhibition": -1.9},
      {"smiles": "O=C(Nc1ccccn1)C1CCN(S(=O)(=O)c2ccccc2)CC1", "activity change, negative = inhibition": 341},
      {"smiles": "COc1ccc(C(=O)CCC(=O)Nc2cccnc2)c(OC)c1", "activity change, negative = inhibition": -5.35}
    ]}
  ]
}
